# Assay results published in PubChem BioAssay (NCATS).
# Records with an inconclusive call do not appear. Where a call stands in place of a potency, no number is given. The source made the active and inactive calls. Calls follow the shape of the dose curve; as a rule, active = well fitted cell-killing curve with a large enough effect; inconclusive = small, poorly fitted or top-dose-only effect, or effect the other way; inactive = no such curve, though single readings can be large or run the other way.
# Columns and labels:
# [1] = Quantitative High-Throughput drug screen in 47 multiple myeloma cell lines against the NCATS MIPE library collection: JIM1_ECACC cell viability assay (AID 1918964)
# Summary of the method: (§1)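 Approved and investigational drugs from MIPE 4.0 were added by pin tool to 500 cells per well. After 48 hours at 37C, ATP-based CellTiter-Glo luminescence indicated remaining viability.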
# [2] = Quantitative High-Throughput drug screen in 47 multiple myeloma cell lines against the NCATS MIPE library collection: H1112_PLB cell viability assay (AID 1918967; also: nearly all actives have a fitted effect of over 30% in size)
# Summary of the method: as §1
# [3] = Quantitative High-Throughput drug screen in 47 multiple myeloma cell lines against the NCATS MIPE library collection: Karpas25_ECACC cell viability assay (AID 1918968; also: nearly all actives have a fitted effect of over 35% in size)
# Summary of the method: as §1
# [4] = Quantitative High-Throughput drug screen in 47 multiple myeloma cell lines against the NCATS MIPE library collection: KMS27_JCRB cell viability assay (AID 1918970); also: nearly all actives have a fitted effect of over 30% in size
# Summary of the method: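 Myeloma cells (500 per well) were exposed to MIPE 4.0 compounds for 48 h at 37 °C, 5% CO2; viability was read as ATP luminescence with CellTiter-Glo, normalized to DMSO-only (100%) and media-only (0%) wells.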
# [5] = Quantitative High-Throughput drug screen in 47 multiple myeloma cell lines against the NCATS MIPE library collection: KMS12BM_JCRB cell viability assay (AID 1918971); also: nearly all actives have a fitted effect of over 35% in size
# Summary of the method: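 Myeloma cells (500 per well) were exposed to MIPE 4.0 compounds by pin transfer and incubated 48 hours at 37C, 5% CO2. Viability was read as ATP by CellTiter-Glo luminescence, normalised to DMSO (100%) and media-only (0%) wells.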
# [6] = Quantitative High-Throughput drug screen in 47 multiple myeloma cell lines against the NCATS MIPE library collection: KMS12PE_JCRB cell viability assay (AID 1918972); also: nearly all actives have a fitted effect of over 30% in size
# Summary of the method: as §1
# [7] = Quantitative High-Throughput drug screen in 47 multiple myeloma cell lines against the NCATS MIPE library collection: KMS20_JCRB cell viability assay (AID 1918973); also: nearly all actives have a fitted effect of over 45% in size
# Summary of the method: as §1
# [8] = Quantitative High-Throughput drug screen in 47 multiple myeloma cell lines against the NCATS MIPE library collection: JJN3_DSMZ cell viability assay (AID 1918966; also: nearly all actives have a fitted effect of over 50% in size)
# Summary of the method: as §1
# [9] = Quantitative High-Throughput drug screen in 47 multiple myeloma cell lines against the NCATS MIPE library collection: INA6_PLB cell viability assay (AID 1918965; also: nearly all actives have a fitted effect of over 55% in size)
# Summary of the method: as §1
# [10] = Quantitative High-Throughput drug screen in 47 multiple myeloma cell lines against the NCATS MIPE library collection: KMS21BM_JCRB cell viability assay (AID 1918974); details: ATP luminescence, 48 h; viability: at 45.8 µM (top of the series) unless noted
# Summary of the method: as §1
# Potency is read from the fitted curve at half-maximal effect.
smiles,measurement,setting,value
CN(C)CCCN1c2ccccc2CCc2ccc(Cl)cc21,Potency,[1],9.35 µM (active)
same,Potency,[2],0.833 µM (active)
same,Potency,[3],0.743 µM (active)
same,Potency,[4],14.8 µM (active)
same,Potency,[5],18.7 µM (active)
same,Potency,[6],11.8 µM (active)
same,Potency,[7],1.87 µM (active)
Cc1cnc(C(=O)NCCc2ccc(S(=O)(=O)NC(=O)NC3CCCCC3)cc2)cn1,Potency,[4],inactive
same,Potency,[5],18.7 µM (active)
same,Potency,[6],14.8 µM (active)
Clc1ccc(C(c2ccccc2Cl)C(Cl)Cl)cc1 (stereo unspecified),Potency,[2],inactive
same,Potency,[5],18.7 µM (active)
COc1ccccc1N1CCN(CC(O)COc2cccc3ccccc23)CC1 (stereo unspecified),Potency,[8],inactive
same,Potency,[2],16.6 µM (active)
same,Potency,[3],11.8 µM (active)
same,Potency,[6],inactive
COc1ccccc1OCCNCC(O)COc1cccc2[nH]c3ccccc3c12 (stereo unspecified),Potency,[2],16.6 µM (active)
same,Potency,[3],inactive
Cc1cc(C(C)(C)C)c(O)c(C)c1CC1=NCCN1,Potency,[2],inactive
same,Potency,[3],inactive
same,Potency,[5],inactive
same,Potency,[6],inactive
CCCNCC(O)COc1ccccc1C(=O)CCc1ccccc1 (stereo unspecified),Potency,[8],inactive
same,Potency,[2],inactive
same,Potency,[3],16.6 µM (active)
same,Potency,[5],inactive
COc1ccc2c(c1)c(CC(=O)O)c(C)n2C(=O)c1ccc(Cl)cc1,Potency,[9],16.6 µM (active)
same,Potency,[3],20.9 µM (active)
same,Potency,[7],9.35 µM (active)
CN1CCC(=C2c3ccccc3CC(=O)c3sccc32)CC1,Potency,[9],8.33 µM (active)
same,Potency,[2],6.62 µM (active)
same,Potency,[3],7.43 µM (active)
same,Potency,[6],inactive
same,Potency,[7],inactive
same,Potency,[10],inactive
CN(C)c1nc(N(C)C)nc(N(C)C)n1,Potency,[2],inactive
same,Potency,[3],inactive
same,Potency,[4],inactive
same,Potency,[5],inactive
same,Potency,[6],inactive
same,Potency,[7],inactive
O=c1[nH]cc(F)c(=O)[nH]1,Potency,[9],5.26 µM (active)
same,Potency,[2],inactive
same,Potency,[6],4.69 µM (active)
CC(C)(Oc1ccc(C2CC2(Cl)Cl)cc1)C(=O)O (stereo unspecified),Potency,[2],inactive
same,Potency,[5],inactive
same,Potency,[6],inactive
O=C(CCCN1CCC(O)(c2ccc(Cl)cc2)CC1)c1ccc(F)cc1,Potency,[9],18.7 µM (active)
same,Potency,[2],inactive
same,Potency,[3],2.96 µM (active)
same,Potency,[5],inactive
same,Potency,[7],13.2 µM (active)
Cc1ccccc1N1C(=O)c2cc(S(N)(=O)=O)c(Cl)cc2NC1C (stereo unspecified),Potency,[8],4.69 µM (active)
same,Potency,[2],inactive
same,Potency,[3],inactive
same,Potency,[5],inactive
same,Potency,[7],inactive
NC(=O)OCC(COC(N)=O)c1ccccc1,Potency,[9],inactive
same,Potency,[2],inactive
same,Potency,[4],inactive
same,Potency,[5],inactive
same,Potency,[6],inactive
same,Potency,[7],inactive
CS(=O)(=O)Nc1ccc([N+](=O)[O-])cc1Oc1ccccc1,Potency,[4],inactive
same,Potency,[5],20.9 µM (active)
same,Potency,[6],inactive
Cc1cc(C(C)(C)C)cc(C)c1CC1=NCCN1,Potency,[2],inactive
same,Potency,[3],inactive
same,Potency,[6],inactive
same,Potency,[7],inactive
CC(C)Cc1ccc(C(C)C(=O)O)cc1 (stereo unspecified),Potency,[9],1.62 µM (active)
same,Potency,[2],inactive
same,Potency,[4],inactive
COc1cc2nc(N(C)CCCNC(=O)C3CCCO3)nc(N)c2cc1OC (stereo unspecified),Potency,[2],inactive
same,Potency,[3],inactive
same,Potency,[6],inactive
same,Potency,[7],inactive
Nc1ccn([C@H]2CC[C@@H](CO)O2)c(=O)n1,Potency,[2],inactive
same,Potency,[6],inactive
CCc1cccc2c3c([nH]c12)C(CC)(CC(=O)O)OCC3 (stereo unspecified),Potency,[9],inactive
same,Potency,[2],inactive
same,Potency,[4],inactive
same,Potency,[6],inactive
CN(C)CCOC(c1ccccc1)c1ccccc1,Potency,[9],10.5 µM (active)
same,Potency,[3],9.35 µM (active)
same,Potency,[4],inactive
same,Potency,[5],inactive
same,Potency,[7],18.7 µM (active)
O=C1N(c2ccccc2)c2ccccc2C1(Cc1ccncc1)Cc1ccncc1,Potency,[8],inactive
same,Potency,[2],inactive
same,Potency,[3],inactive
same,Potency,[4],inactive
same,Potency,[6],inactive
same,Potency,[7],0.001 µM (active)
O=C(C1CCCCC1)N1CC(=O)N2CCc3ccccc3C2C1 (stereo unspecified),Potency,[2],inactive
same,Potency,[3],inactive
same,Potency,[4],inactive
same,Potency,[6],inactive
same,Potency,[7],inactive
CN1C(C(=O)Nc2ccccn2)=C(O)c2ccccc2S1(=O)=O,Potency,[8],inactive
same,Potency,[2],inactive
same,Potency,[5],inactive
same,Potency,[6],inactive
C[C@H]1c2cccc(O)c2C(O)=C2C(=O)[C@]3(O)C(O)=C(C(N)=O)C(=O)[C@@H](N(C)C)[C@@H]3[C@@H](O)[C@@H]21,Potency,[9],37.2 µM (active)
same,Potency,[3],16.6 µM (active)
same,Potency,[4],inactive
same,Potency,[6],29.6 µM (active)
C[C@](N)(Cc1ccc(O)c(O)c1)C(=O)O,Potency,[8],18.7 µM (active)
same,Potency,[3],20.9 µM (active)
same,Potency,[4],inactive
same,Potency,[6],inactive
same,Potency,[7],16.6 µM (active)
same,Potency,[10],20.9 µM (active)
Cn1ccc2cc3c(cc21)CCN3C(=O)Nc1cccnc1,Potency,[9],14.8 µM (active)
same,Potency,[2],20.9 µM (active)
same,Potency,[3],20.9 µM (active)
same,Potency,[6],20.9 µM (active)
O=c1c(-c2ccc(O)cc2)coc2cc(O)cc(O)c12,Potency,[2],inactive
same,Potency,[5],5.26 µM (active)
same,Potency,[6],2.64 µM (active)
NCCS(=O)(=O)O,Potency,[5],inactive
same,Potency,[6],inactive
same,Potency,[7],inactive
CC(C(=O)O)c1cccc(C(=O)c2ccccc2)c1 (stereo unspecified),Potency,[2],18.7 µM (active)
same,Potency,[3],13.2 µM (active)
same,Potency,[6],inactive
CN1CCN2c3ccccc3Cc3ccccc3C2C1 (stereo unspecified),Potency,[2],23.5 µM (active)
same,Potency,[3],23.5 µM (active)
same,Potency,[5],20.9 µM (active)
same,Potency,[6],18.7 µM (active)
CN(C)CCC=C1c2ccccc2C=Cc2ccccc21,Potency,[8],18.7 µM (active)
same,Potency,[3],1.66 µM (active)
same,Potency,[4],inactive
same,Potency,[5],1.48 µM (active)
same,Potency,[6],inactive
same,Potency,[7],14.8 µM (active)
Cc1ccc(-c2cc(C(F)(F)F)nn2-c2ccc(S(N)(=O)=O)cc2)cc1,Potency,[6],4.18 µM (active)
Fc1ccc([C@@H]2CCNC[C@H]2COc2ccc3c(c2)OCO3)cc1,Potency,[2],10.5 µM (active)
same,Potency,[3],inactive
same,Potency,[5],14.8 µM (active)
same,Potency,[6],inactive
